Some test systems named below: NCI-H23 lung; NCI-H226 lung; NCI-H322M lung; HOP-62 NSCLC; NCI-H460 lung; HOP-92 NSCLC; NCI-H522 lung; A549/ATCC NSCLC; 786-0 renal; COLO 205 colon.
Common to all, as to assay: NCI-60 one-dose screen, 48 h (100 = growth as untreated, 0 = no growth, -100 = all killed)
Common to all, as to conditions: 10 µM unless noted

About 83,000 compounds went through this panel and 20% of them were active in at least one assay; those are over-represented in the sample as a whole.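 Method: cells in 96-well plates; compound added at one concentration; 48 h incubation; percent growth measured; values under 10 scored active.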 Values without a mark were called inactive. Calls of active or inactive are those of the source.

Take `CC[C@]12C=CCN3CC[C@@]4(c5ccc(OC)cc5N(C)[C@H]4[C@@](O)(C(=O)OC)[C@@H]1OC(=O)CCC(=O)N[C@@H](Cc1c[nH]c4ccccc14)C(=O)OC)[C@@H]32`: the growth in the assay on NCI-H23 lung was 101%; with NCI-H226 lung it was 104%; with NCI-H322M lung, 98.5%; with HOP-62 NSCLC it was 90.1%; in the assay on NCI-H460 lung, 96.6%; in the assay on HOP-92 NSCLC it was 66.8%. The growth with NCI-H522 lung was 78.6%; in the assay on A549/ATCC NSCLC, 86.8%; with 786-0 renal, 91.5%; in the assay with COLO 205 colon, 98.8%.
In the case of `CS(=O)(=O)c1c(Nc2ccccc2)n[nH]c1N`, the growth in the assay with NCI-H23 lung was 105%; in the assay with NCI-H226 lung it was 105%; in the assay with NCI-H322M lung, 103%; with HOP-62 NSCLC, 109%; in the assay on NCI-H460 lung, 110%; with HOP-92 NSCLC, 85%. Also, the growth was 100% in the assay on NCI-H522 lung, 95.9% in the assay with A549/ATCC NSCLC and 96.7% in the assay on 786-0 renal.
`Cc1nn(-c2nc3ccccc3[nH]2)c2c1C(c1ccc3c(c1)OCO3)CC(=O)N2` (centres undefined): the growth with NCI-H23 lung is 4.34% (active); in the assay on NCI-H226 lung, 32%; with NCI-H322M lung, 65%; in the assay with HOP-62 NSCLC it was 22.1%; in the assay on NCI-H460 lung, -8.19% (active); in the assay with HOP-92 NSCLC, 12.6%. For the same molecule, the growth in the assay with NCI-H522 lung was 26.7%; with A549/ATCC NSCLC, 22.8%; with 786-0 renal it was 32.8%.
In the case of `O=C(/C=C/c1ccc(Cl)cc1)c1ccc(O)c(CN2CCN(c3cc4c(cc3F)c(=O)c(C(=O)O)cn4C3CC3)CC2)c1`, the growth is 51.7% with NCI-H23 lung; 67.3% in the assay on NCI-H226 lung; 72.8% with NCI-H322M lung; 49.8% in the assay on HOP-62 NSCLC; 70.7% in the assay on NCI-H460 lung; 40.8% in the assay with HOP-92 NSCLC. The values for the growth with NCI-H522 lung, in the assay on A549/ATCC NSCLC and in the assay with 786-0 renal were 45.2%, 50% and 55.1%, respectively.
With `CCCCCC(=O)Oc1ccc(/C(=C(\C)c2ccccc2)c2ccc(OCCN(CC)CC)cc2)cc1`, the growth with NCI-H23 lung was 79.8%; in the assay with NCI-H226 lung, 93.3%; in the assay on NCI-H322M lung, 81%; in the assay with HOP-62 NSCLC, 91.7%; in the assay on NCI-H460 lung it was 52.3%; in the assay with HOP-92 NSCLC, 52.8%. Further, the growth in the assay with NCI-H522 lung was 62.4%; in the assay with A549/ATCC NSCLC it was 67.7%; with 786-0 renal, 57.4%.
Consider `COc1cc(C2CC(=O)Nc3c2cnn3Cc2ccco2)cc2c1OCCO2` (centres undefined), for which the growth in the assay on NCI-H23 lung is 96.6%; in the assay with NCI-H226 lung, 92.4%; with NCI-H322M lung, 82.5%; in the assay on HOP-62 NSCLC it was 88.3%; in the assay on NCI-H460 lung it was 76.6%; in the assay on HOP-92 NSCLC, 109%. Besides, the growth was 44.4% in the assay with NCI-H522 lung, 80.6% in the assay with A549/ATCC NSCLC and 98% in the assay on 786-0 renal.
`C=CC[N+]1(CC)CCN=C1CCCCCCCCCCCCCCCCC` (centres undefined): the growth is -92.9% (active) in the assay with NCI-H23 lung; -50% (active) in the assay with NCI-H226 lung; 27.8% in the assay with NCI-H322M lung; -95% (active) in the assay with HOP-62 NSCLC; -100% (active) with NCI-H460 lung; -57.6% (active) in the assay with HOP-92 NSCLC. For the same molecule, the growth in the assay on NCI-H522 lung was -85.2% (active); with A549/ATCC NSCLC, -92.9% (active); in the assay with 786-0 renal it was -98.4% (active).
For `C=CC[N+]1(CCO)CCN=C1CCCCCCCCCCCCC` (centres undefined), the growth is -86.7% (active) in the assay with NCI-H23 lung; 3.45% (active) with NCI-H226 lung; 73.9% with NCI-H322M lung; -90.5% (active) in the assay on HOP-62 NSCLC; -85.8% (active) in the assay on NCI-H460 lung; -18.3% (active) in the assay with HOP-92 NSCLC. The growth is -82.6% (active) in the assay with NCI-H522 lung, 0.535% (active) with A549/ATCC NSCLC and -97.1% (active) in the assay with 786-0 renal.
On to `O=C(Nc1ccc(Oc2ccc(F)cc2)c(Cl)c1)c1cccnc1`, for which the growth in the assay on NCI-H23 lung was 80%; in the assay with NCI-H226 lung, 99.8%; with NCI-H322M lung, 101%; in the assay with HOP-62 NSCLC it was 106%; in the assay with NCI-H460 lung, 97%; with HOP-92 NSCLC, 91.9%. Moreover, the growth with NCI-H522 lung is 72.3%; with A549/ATCC NSCLC, 86%; with 786-0 renal it was 92.3%.
For the molecule `CC1CN(C(C)C)C(=S)N(c2ccccc2)C1=O` (centres undefined), the growth in the assay with NCI-H23 lung is 94.6%; in the assay with NCI-H226 lung, 106%; with NCI-H322M lung, 101%; with HOP-62 NSCLC, 85.7%; in the assay on NCI-H460 lung, 105%; with HOP-92 NSCLC, 107%. Further, the growth in the assay with NCI-H522 lung is 87%; in the assay on A549/ATCC NSCLC, 101%; with 786-0 renal, 96.2%.
For the molecule `CN1CCN(Cc2ccc(NC(=O)c3cncc(C#Cc4cncc5nccnc45)c3)cc2C(F)(F)F)CC1`, the growth in the assay with NCI-H23 lung is 33.8%; in the assay with NCI-H226 lung, 5.97% (active); in the assay on NCI-H322M lung it was 43.6%; in the assay with HOP-62 NSCLC, 53.5%; in the assay on NCI-H460 lung, 34.5%; with HOP-92 NSCLC, -11.9% (active). In addition, the growth in the assay on NCI-H522 lung was 43.8%; with A549/ATCC NSCLC, 70.8%; in the assay on 786-0 renal, 73.1%.
In the case of `Clc1ccc(-c2nnc(COc3ccccc3Cl)o2)cc1`, the growth in the assay on NCI-H23 lung is 80.6%; in the assay with NCI-H226 lung, 93.8%; with NCI-H322M lung, 76.9%; with HOP-62 NSCLC, 61.3%; in the assay on NCI-H460 lung it was 82.9%; in the assay on HOP-92 NSCLC it was 49.2%. For the same molecule, the growth in the assay on NCI-H522 lung was 70.9%; in the assay with A549/ATCC NSCLC it was 58.3%; in the assay with 786-0 renal it was 23.3%; in the assay on COLO 205 colon it was 90.8%.
In the case of `COc1cnc2c(c1)C(=O)c1c-2n(CCCN2CCNCC2)c(=O)c2cc([N+](=O)[O-])ccc12`, the growth was -63.6% (active) in the assay with NCI-H23 lung; -59.4% (active) in the assay on NCI-H226 lung; -72.2% (active) with NCI-H322M lung; -67.2% (active) in the assay on HOP-62 NSCLC; -42.3% (active) with NCI-H460 lung; 22.8% in the assay with HOP-92 NSCLC. The growth in the assay on NCI-H522 lung is -48.2% (active); with A549/ATCC NSCLC, -87.2% (active); in the assay on 786-0 renal, -85.8% (active); in the assay on COLO 205 colon, 14.4%.
On to `O=C1CC(c2nc3ccccc3[nH]2)CN1C1CCCCC1` (centres undefined), for which the growth is 89.8% in the assay on NCI-H23 lung; 95.4% with NCI-H226 lung; 103% in the assay on NCI-H322M lung; 94.9% in the assay on HOP-62 NSCLC; 109% in the assay on NCI-H460 lung; 91.3% with HOP-92 NSCLC. Besides, the growth in the assay on NCI-H522 lung was 89.3%; in the assay on A549/ATCC NSCLC it was 104%; in the assay on 786-0 renal, 110%.
